Screening data (PubChem BioAssay)
A selection: hits, their analogues and other compounds. The true share with any hit is near 0.4%.
EPAC1 ag: qHTS for Agonist of cAMP-regulated guanine nucleotide exchange factor 3 (EPAC1): primary screen; 0.073% of 360,000 active; Potency, µM (top dose mostly 154 µM), inactives show at the highest dose activation, actives largely listed as activators; EPAC1 agonist qHTS, biochemical assay; response scale: 100% = response to 6.5 mM cAMP; also: potency is read from the fitted curve at half-maximal effect; nearly all actives have a fitted effect of over 60% in size
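Compounds were pinned as a concentration titration into mixtures of EPAC1 (100 nM), BODIPY-GDP-loaded Rap1B (250 nM) and GDP (50 uM). After 5 min at room temperature, fluorescence was followed for 30 min; activity was scaled to 6.5 mM cAMP.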
TRPML1 blocker: qHTS for Inhibitors of the Human Mucolipin Transient Receptor Potential 1 (TRPML1); 0.02% of 390,000 active; activity change, negative = inhibition, % (concentration not given with the values); TRPML1-inducible cells, Ca2+ dye fluorescence, FDSS; hits give low values; inhibition of EC80 agonist-evoked calcium signal; Mucolipin-1 (Homo sapiens), Q9GZU1; in the data active = activity change below about -50%; inconclusive = between about -30% and that limit;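 also: stimulus is agonist 54-4 at its EC80 concentration; % is scaled to controls: 0 for no effect and ±100 for the full control effect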
Target sequence (Q9GZU1 whole entry, looked up): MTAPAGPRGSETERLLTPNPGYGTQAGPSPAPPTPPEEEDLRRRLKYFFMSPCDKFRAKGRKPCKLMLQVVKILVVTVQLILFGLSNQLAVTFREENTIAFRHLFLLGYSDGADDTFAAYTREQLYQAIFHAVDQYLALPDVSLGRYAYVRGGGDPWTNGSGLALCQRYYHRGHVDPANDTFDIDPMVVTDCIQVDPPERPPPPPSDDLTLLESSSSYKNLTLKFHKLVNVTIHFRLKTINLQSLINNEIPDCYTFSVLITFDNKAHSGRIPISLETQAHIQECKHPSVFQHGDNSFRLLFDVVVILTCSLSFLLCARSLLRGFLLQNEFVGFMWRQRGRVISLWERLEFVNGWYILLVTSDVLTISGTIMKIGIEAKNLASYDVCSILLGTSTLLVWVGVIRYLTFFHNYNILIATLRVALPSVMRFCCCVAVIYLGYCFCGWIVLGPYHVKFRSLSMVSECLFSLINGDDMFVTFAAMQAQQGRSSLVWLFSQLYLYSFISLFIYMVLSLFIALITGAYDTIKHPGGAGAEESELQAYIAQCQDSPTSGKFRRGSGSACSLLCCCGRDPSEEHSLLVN
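TRPML1-DL cells, Tet-induced overnight (~16 h, 37 °C) at 1,500 cells/well, were loaded with Ca8 no-wash dye plus quencher for 45-90 min at room temperature. Compounds were pinned during FDSS kinetic reading; agonist 54-4 at EC80 (4 uM final) then added.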
EPAC2 antagonist: qHTS for Antagonist of cAMP-regulated guanine nucleotide exchange factor 2 (EPAC2): primary screen. 0.18% of 360,000 active. AID 720708, 2013. Potency, µM (doses to about 114 µM), for inactives: at the highest dose activity, negative = inhibition, actives largely listed as inhibitors. EPAC2 GEF exchange of Rap1B-BODIPY-GDP, fluorescence. Rap guanine nucleotide exchange factor 4 (Homo sapiens), Q8WZA2; also: potency is read from the fitted curve at half-maximal effect; % is scaled to controls: 0 for no effect and ±100 for the full control effect; nearly all actives have a fitted effect of over 45% in size
EPAC1 antagonist: qHTS for Antagonist of cAMP-regulated guanine nucleotide exchange factor 3 (EPAC1): primary screen. AID 720709, 2013. 0.14% of 360,000 active. EPAC1 GEF assay, Rap1b-BODIPY-GDP exchange fluorescence. Rap guanine nucleotide exchange factor 3 (Homo sapiens), O95398. Potency, µM (series often up to 115 µM), inactives show top-dose activity change, negative = inhibition, usual class: inhibitors;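 also: potency is read from the fitted curve at half-maximal effect; plate controls were vehicle for no effect and positive control for full effect; nearly all actives have a fitted effect of over 50% in size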
TRPML1 ag: qHTS for Agonists of the Human Mucolipin Transient Receptor Potential 1 (TRPML1); Mucolipin-1 (Homo sapiens), Q9GZU1; TRPML1-expressing cells, Ca2+ dye fluorescence, FDSS; activation, % (test concentration not listed); 0.12% of 410,000 active; AID 624414, 2012; in the data active = activation above about 50%; inconclusive = mostly about 30% to 49%; also: 0% is about no effect
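Cells: TRPML1-DL, 1X Tet inducer, ~16 h at 37 degrees C/5% CO2. Dye: ABD Ca8 no-wash + quencher, 45-90 min RT. Read: 10 s baseline, compound add, 110 s agonist phase; 54-4 EC80 (4uM final), 110 s antagonist phase.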
EPAC2 agonist: qHTS for Agonist of cAMP-regulated guanine nucleotide exchange factor 4 (EPAC2): primary screen; Rap guanine nucleotide exchange factor 4 (Homo sapiens), Q8WZA2; EPAC2 activation, biochemical qHTS; response scale: 100% = 6.5 mM cAMP response; Potency, µM (titrated, usually from 154 µM), inactives show at the top dose activation, usual class: activators; 0.079% of 360,000 active; AID 720711, 2013; also: potency is read from the fitted curve at half-maximal effect; nearly all actives have a fitted effect of over 50% in size
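In this primary screen, activation is scored as increased exchange of BODIPY-GDP from Rap1B by 100 nM EPAC2, with 50 uM GDP as competitor. Signal is normalized to the 6.5 mM cAMP agonist control.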
* = called active by the depositor; ? = inconclusive; . = no result shown; [ ] = another dose, or the depositor's remark. Unless noted, calls follow the shape of the dose curve; as a rule, active = well fitted curve in the direction sought with a large enough effect; inconclusive = small, poorly fitted or top-dose-only effect, or another doubt; inactive = no such curve, though single readings can be large; an effect the other way counts as inactive or inconclusive.

SMILES	EPAC1 ag	TRPML1 blocker	EPAC2 antagonist	EPAC1 antagonist	TRPML1 ag	EPAC2 agonist
COc1ccc(OC)c(/C=C2\C=Cc3ccccc32)c1	.	.	.	.	0	.
O=C1/C(=C/C=C/c2ccco2)SC(=S)N1NS(=O)(=O)c1ccccc1	6%	.	?	100µM*	.	-1%
CCOc1ccc(S(=O)(=O)Nc2cc(SCC(=O)O)c(O)c3ccccc23)cc1	28%	.	-4%	89µM*	.	11%
CC(C)C[C@H]1COCCS(=O)(=O)N1Cc1cccc(C(F)(F)F)c1	-32%	24	14µM*	-23%	0	-9%
Cc1ccc(C(=O)N2CCN(C)CC2)cc1S(=O)(=O)N1CCOCC1	-1%	-4	-11%	-1%	0	16%
CCn1c(/C=C/c2c[nH]c3ccccc23)nc2ccccc2c1=O	6%	12	-16%	-4%	1	1%
C1=Cc2ccccc2/C1=C\c1cc[cH-]c1.[Fe+2].c1cc[cH-]c1	.	.	.	.	-1	.
N#Cc1c(Nc2ccc(F)cc2)sc(C(=O)c2ccccc2)c1N	-3%	8	-12%	-21%	4	2%
COc1cc(OC)c(/C=C/c2cc(/C=C/c3c(OC)cc(OC)cc3OC)[n+](C)c3ccccc23)c(OC)c1	.	.	.	.	3	.
CCN(CC)c1ccc2c(c1)oc(=O)c1c(Cl)cc(=O)oc12	-27%	-13	46%	20%	69*	89µM*
CCCCCCCCCC[n+]1ccc(/C=C/c2c(C)[nH]c3ccccc23)cc1	.	.	.	.	123*	.
CCCOc1ccc(C(=O)NC(=S)NNC(=O)c2c(-c3ccccc3)noc2C)cc1	-10%	39	11%	3%	65*	-6%
O=C1NC(=S)SC1=Cc1ccc(F)cc1	-7%	-3	-27%	-21%	0	-5%
Cc1ccc(N2C(=O)c3cccc4c(N)ccc(c34)C2=O)c2cccnc12	?	0	279%	113%	90*	100µM*
CN(C)c1ccc(/C=C/c2ccnc3ccccc23)cc1	.	.	.	.	20	.
COc1ccc2[nH]c(C)c(C(=O)CNc3nccs3)c2c1	.	.	.	.	0	.
CC(=O)Nc1ccc(NCc2cccs2)cc1	10%	-13	13%	-5%	0	6%
COc1cccc2cc(/C(=N/O)c3ccccc3)oc12	6%	6	50µM*	-19%	2	23%
CCN1C(=O)C(=CC=CN(C)c2ccccc2)SC1=S	?	-5	-3%	35%	?	89µM*
CC(Oc1ccc(-c2nnco2)cc1)C(=O)N1CCOCC1 (configuration not stated)	32µM*	-3	1%	-20%	0	-2%
Cc1cccc(-n2ncc(C(=O)N3CCN(C4CCCCC4)CC3)c2C2CCN(C(=O)OC(C)(C)C)CC2)c1	.	?	.	.	91*	.
COc1ccc(OC)c(NC(=O)CSc2nc(O)cc(=O)n2CC(C)C)c1	-12%	-13	12%	56µM*	2	-2%
CCOC(=O)C1=C(C)NC(C)=C(C(=O)OC)C1c1ccco1 (configuration not stated)	-13%	-1	-19%	-16%	1	9%
COc1ccc(C2CC(c3cccs3)=NN2c2ccc(C=O)cc2)cc1 (configuration not stated)	89µM*	-11	22%	109%	?	14%
COc1cc2c(NC3CCN(C(C)C)CC3)nc(N3CCCN(C)CC3)nc2cc1OCCCN1CCCC1	.	.	.	.	0	.
SMILES	EPAC1 ag	TRPML1 blocker	EPAC2 antagonist	EPAC1 antagonist	TRPML1 ag	EPAC2 agonist
CCc1cc(C(=O)/C=C/c2cc3c(cc2C)OCCO3)c(O)cc1O	.	.	.	.	0	.
N/C(=N\OC(=O)C12CC3CC(CC(C3)C1)C2)c1ccncc1	8%	12	-8%	12%	61*	7%
CC(C)O/C(=N/S(=O)(=O)c1ccc(Cl)cc1)c1ccccc1	2%	-6	50µM*	5%	-1	14%
Cc1c(Cl)cccc1NS(=O)(=O)c1ccc2c(c1)C1C=CCC1C(c1ccc(C(=O)O)cc1)N2 (configuration not stated)	-7%	-9	-17%	56µM*	-1	-4%
COc1cc(NC(=O)NS(=O)(=O)c2ccc(C)cc2)cc(OC)c1	1%	-13	16%[57.1 µM]	18%	-1	-10%
COc1ccc2c(/C=C/c3cc[n+](C)cc3)c[nH]c2c1	8%	16	0%	7%	0	3%
COc1cccc(N=C2NC(=O)/C(=C/c3cc([N+](=O)[O-])ccc3O)S2)c1	6%	-13	?	-12%	12	5%
CC(C)(C)n1ncc2c(=O)n(Cc3ccccc3-c3ccccc3)cnc21	.	7	.	.	2	.
CN(C)c1ccc(/C=C2\C(=N)N3N=C(CC(=O)N4CCCC4)SC3=NC2=O)cc1Br	10%	-19	-12%	0%	1	4%
O=c1c2ccccc2nc(/C=C/c2ccccc2)n1CCc1ccccc1	0%	5	0%	-12%	0	-1%
COc1ccccc1Cn1c(=O)c2ccccc2n2c(SCC(=O)N3CCCCC3)nnc12	5%	-61*	7%	8%	2	-4%
COc1ccccc1N1CCN(C(=O)c2cnn(-c3cccc(Cl)c3)c2C2CCN(C(=O)OC(C)(C)C)CC2)CC1	.	-12	.	.	67*	.
Nc1ncnc2c1C(c1ccccc1)c1c(ccc3ccccc13)O2 (configuration not stated)	-3%	.	13µM*	-18%	.	6%
O=C(CSc1nnc(NC(=O)c2cccc(F)c2)s1)NC1CC1	5%	26	2%	-13%	0	6%
O=C(Cc1ccccc1)Nn1c(O)c(/C=C2\C=Nc3ccccc32)sc1=S	89µM*	-19	-4%	-2%	?	100µM*
